# Source: PubChem (Buhrlage Lab, Dana-Farber Cancer Institute and Novartis Institutes for BioMedical Research (Cambridge, Mass))
# USP10 inh: inhibitors of human USP10 deubiquitinase. Ubiquitin carboxyl-terminal hydrolase 10 (Homo sapiens), Q14694. purified USP10, Ub-rhodamine fluorescence, 60 min. 47,000 tested, 1.1% active. inhibition, % at 20 µM. AID 1645856, 2021
# USP17 inh: inhibitors of human USP17 deubiquitinase. Ubiquitin carboxyl-terminal hydrolase 17-like protein 5 (Homo sapiens), A8MUK1. purified USP17, Ub-rhodamine cleavage fluorescence, 3 h. inhibition, % at 50 µM. 47,000 tested, 6.5% active. AID 1645855, 2021
# OTUD3 block: inhibitors of human OTUD3 deubiquitinase; purified OTUD3, Ub-rhodamine fluorescence, 2 h; inhibition, % at 25 µM; 47,000 tested, 0.7% active; AID 1645858, 2021
# USP7 inh: inhibitors of human USP7 deubiquitinase; 47,000 tested, 0.3% active; Ubiquitin carboxyl-terminal hydrolase 7 (Homo sapiens), Q93009; purified USP7, Ub-rhodamine cleavage fluorescence; AID 1645854, 2021; inhibition, % at 20 µM
# UCHL1 inh: inhibitors of human UCHL1 deubiquitinase. Ubiquitin carboxyl-terminal hydrolase isozyme L1 (Homo sapiens), P09936. inhibition, % at 20 µM. purified UCHL1, Ub-rhodamine cleavage fluorescence. 47,000 tested, 0.2% active
# Target sequence (P09936 whole entry, looked up): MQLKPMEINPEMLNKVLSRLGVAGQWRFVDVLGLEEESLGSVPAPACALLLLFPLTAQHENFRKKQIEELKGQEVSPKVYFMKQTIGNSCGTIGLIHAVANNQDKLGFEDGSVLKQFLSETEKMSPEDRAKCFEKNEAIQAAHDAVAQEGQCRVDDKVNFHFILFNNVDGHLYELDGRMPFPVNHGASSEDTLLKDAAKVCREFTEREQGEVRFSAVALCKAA
# USP8 block: inhibitors of human USP8 deubiquitinase; Ubiquitin carboxyl-terminal hydrolase 8 (Homo sapiens), P40818; purified USP8, Ub-rhodamine cleavage fluorescence, 30 min; inhibition, % at 20 µM; 47,000 tested, 4.2% active
# Starred values were filed as active, the others as inactive; · = no result shown. In the library only some 9.2% were active in any assay of this set; here they are far more common. Rule as the data show it: active = inhibition above about 30%; inactive = the rest.
SMILES,USP10 inh,USP17 inh,OTUD3 block,USP7 inh,UCHL1 inh,USP8 block
Cc1nn2c(NC3CCCCC3)c3c(nc2c1-c1ccccc1)CCC3,1,1,0,4,-1,3
Cc1ccc(N2CC[C@@H]3[C@@H]2CCN3C(=O)N2CCCC2)nn1,-5,-43,-50,2,1,-102
O=C(CN(Cc1ccc(Cl)cc1)S(=O)(=O)c1ccc(Cl)cc1)N1CCOCC1,-4,21,16,-29,2,18
Fc1cccc(-c2nnc3sc(-c4ccco4)nn23)c1,0,-1,-8,6,0,43*
O=C(Nc1ccc(Cn2cnc(-c3nc(-c4ccccc4)no3)c2)cc1)c1ccccc1F,21,·,9,16,11,47*
CCN1C(=O)CCC12CCCN(C(=O)Cc1ccccc1)C2 (configuration not stated),2,-16,0,9,5,6
FC(F)(F)c1cccc(CSc2ccc3nnc(-c4ccccn4)n3n2)c1,1,-1,-3,-9,-2,2
CCOC(=O)N1CCN(C(=O)c2cn(CC)c3ccc(S(=O)(=O)N4CCc5ccccc5C4)cc3c2=O)CC1,0,19,3,0,1,46*
O=S(=O)(c1ccc(F)cc1)c1nc(-c2ccco2)oc1SCc1ccc(F)cc1,1,0,-8,-83,4,15
Cc1ccc(-c2ncc(NC(=O)C3CCC3)cn2)cc1,6,1,0,-12,0,33*
Cc1cnc(CN2CCCC(c3ccc4cn[nH]c4n3)C2)cn1 (configuration not stated),0,-12,47*,2,0,2
O=C1c2c(O)cc(O)cc2OC(c2ccc(O)c(O)c2)C1O (configuration not stated),2,65*,62*,-72,0,6
COc1ccc(NC(=O)CCCCn2c(=O)c3ccccc3n(Cc3cccc([N+](=O)[O-])c3)c2=O)cc1,1,33*,20,4,4,21
Cc1cccc(NC(=O)CSc2nnc(N)n2-c2ccccc2)c1,4,9,15,-24,1,1
CN1C(=O)OC[C@@H]2CCN(C(=O)Nc3ccccc3F)C[C@H]21,0,·,2,1,-1,9
O=C(O)c1c(CNC2CCCCC2)c2ccccc2n1Cc1cccc(F)c1,-4,-4,-14,-144,-150,-1
CCc1ccc(-c2c3c4n(c(-c5ccc(C)cc5)cn4c2C(=O)Nc2ccc(Cl)cc2)CCCC3)cc1,-5,0,-1,0,1,11
N#Cc1cccnc1N1CCN(C(=O)Nc2cccc3ccccc23)CC1,0,77*,11,-25,18,91*
O=S(=O)(c1ccc(F)cc1)N1CCCN(c2nc3cccnc3s2)CC1,-3,0,8,1,-1,7
Cc1noc(C2(NC(=O)Nc3cccc(F)c3C)CCCCC2)n1,2,5,-6,-9,-6,-10
Cc1nc(N2CCCC2)ncc1-c1cc(=O)[nH]c(NCCc2ccccc2)n1,15,50*,5,0,4,13
Cc1cccc(NC(=O)CSc2nnc(NC(=O)c3ccc4ccccc4c3)s2)c1,44*,12,10,13,-1,5
Cc1ccc(-c2nc3c(c(=O)c4ccccc4n3C)c(=O)n2-c2ccc(F)cc2)cc1,4,43*,-5,·,-3,-2
O=C(Nc1cc(S(=O)(=O)Nc2ccc(Cl)cc2)ccc1O)c1cc2c(s1)CCC2,70*,14,8,60*,33*,99*
O=C(Nc1cccc(-c2ccc(N3CCOCC3)nn2)c1)c1ccccc1Br,1,41*,12,2,-1,10
SMILES,USP10 inh,USP17 inh,OTUD3 block,USP7 inh,UCHL1 inh,USP8 block
CC1(C)CCCC2=C1CC(C)(C)C(N(C(=O)/C=C/C(=O)O)c1ccccc1)C2 (configuration not stated),34*,77*,41*,1,0,59*
Cn1ncc(Cl)c1C(=O)Nc1ccc2nc(NC(=O)C3CCCCC3)sc2c1,19,38*,7,13,3,58*
O=C(CCc1c[nH]c2ccccc12)OCC(=O)c1cc2c3c(c1)CC(=O)N3CCC2,17,62*,0,·,14,32*
O=C(COc1cccc(C(=O)NCc2ccccc2)c1)Nc1ccc(Oc2ccccc2)cc1,11,40*,40*,10,1,10
COc1cc2ccccc2cc1C(=O)OC(C)C(=O)N(C)c1ccccc1 (configuration not stated),2,-6,-5,-3,0,0
CSc1ccccc1NC(=O)c1nnn2cc(C)[nH]c(=O)c12,-1,-23,10,0,1,-198
Cc1c(Cl)cccc1NC(=O)C1CCCN(c2nnc(-n3cccc3)s2)C1 (configuration not stated),13,30,-13,6,2,60*
Nc1cccc(C2CN(Cc3ccnc(N4CCCC4)n3)CCO2)n1 (configuration not stated),-6,-9,-3,6,0,3
COc1ccc(C)cc1S(=O)(=O)NNc1nc(C)cc(C)n1,2,34*,0,5,0,76*
O=C(c1cc(S(=O)(=O)Nc2ccc(Cl)cc2)ccc1Cl)N1CCCc2ccccc21,36*,-83,-36,-20,5,-24
CCOc1ccc(CCNC(=O)CCC(=O)Nc2ccc3nc(N4CCN(C)CC4)cc(C)c3c2)cc1OCC,-2,28,10,2,3,9
Cc1ccccc1NC(=O)CNc1nc(Nc2ccccc2)nc(Nc2ccccc2)n1,0,65*,-2,3,1,34*
COc1cccc(CC(=O)Nc2ccc(OC)c(S(=O)(=O)N3CCOCC3)c2)c1,2,1,0,-1,-2,0
CCCC1Cc2c(sc3nc(SCC)nc(N)c23)CO1 (configuration not stated),2,81*,0,1,-1,2
COc1ccc(Cl)cc1Nc1cc(C)c2ccccc2n1,0,11,7,7,2,12
CCOc1ccc(NC(=O)COC(=O)c2oc3ccc(OCC)cc3c2C)cc1,-2,-70,-51,-6,-5,-60
COc1ccc(N(CC(=O)Nc2cccc(F)c2)S(=O)(=O)c2ccc(OC)c(OC)c2)cc1,3,36*,22,6,3,21
Cc1cccc(N2C(=O)/C(=C\c3ccc(N4CCOCC4)s3)c3ccccc3C2=O)c1,-7,42*,-11,1,1,41*
